Mcl-1 Bim block: inhibitors of Bim-Mcl-1 interaction, human; Bead-based flow cytometry, Bim peptide-Mcl-1 binding; inhibition, % at 10 µM; Q07820; 0.1% of 190,000 active; AID 1009; in the data active = inhibition above about 40%
GLD-1 RNA inh: GLD-1-TGE RNA interaction inhibition (C. elegans); inhibition, % at 5.96 µM; 0.44% of 320,000 active; Q17339; purified GLD-1 + fluorescein TGE RNA, fluorescence polarization;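 active = percent inhibition above a per-plate cutoff, the plate mean of test compounds plus 3 SD, cut at about 30% in these data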
Target sequence (Q17339 whole entry, looked up): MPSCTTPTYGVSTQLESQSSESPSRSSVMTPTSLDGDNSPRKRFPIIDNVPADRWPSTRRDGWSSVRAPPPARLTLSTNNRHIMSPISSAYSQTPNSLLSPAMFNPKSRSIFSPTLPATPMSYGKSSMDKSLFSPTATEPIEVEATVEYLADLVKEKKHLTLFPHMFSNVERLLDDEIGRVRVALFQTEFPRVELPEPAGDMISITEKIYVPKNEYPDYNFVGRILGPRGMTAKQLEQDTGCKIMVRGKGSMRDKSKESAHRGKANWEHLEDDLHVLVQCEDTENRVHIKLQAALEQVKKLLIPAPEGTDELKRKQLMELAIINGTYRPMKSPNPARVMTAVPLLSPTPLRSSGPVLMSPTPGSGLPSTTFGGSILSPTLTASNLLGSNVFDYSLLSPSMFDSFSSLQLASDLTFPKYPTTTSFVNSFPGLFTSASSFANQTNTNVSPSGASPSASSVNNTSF
BCLXL inh: Bcl-xL (human) inhibition | Q07817 | GST-Bcl-xL / FITC-Bim BH3 peptide fluorescence polarization | inhibition, % at 10.9 µM | 0.7% of 320,000 active;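 active = inhibition above the mean of all tested compounds plus 3 SD, cutoff set per campaign, cut at about 30% in these data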;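 note: inhibitors lower millipolarization by displacing the labeled peptide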
Target sequence (Q07817 whole entry, looked up): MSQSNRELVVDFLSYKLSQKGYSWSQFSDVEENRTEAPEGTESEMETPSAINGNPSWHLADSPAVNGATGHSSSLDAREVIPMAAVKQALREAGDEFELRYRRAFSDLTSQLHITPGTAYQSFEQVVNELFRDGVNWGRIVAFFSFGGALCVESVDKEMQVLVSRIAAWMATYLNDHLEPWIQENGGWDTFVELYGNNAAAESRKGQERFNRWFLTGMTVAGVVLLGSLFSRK
MCL1 BIM primary: disrupts human MCL1 binding to BIM-BH3 peptide; Q07820; GST-MCL1 / FITC-Bim-BH3 fluorescence polarization; inhibition, % at 10.9 µM; 0.68% of 320,000 active; AID 2057;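 active = inhibition above the mean inhibition of all tested compounds plus 3 SD, set per campaign, cut at about 40% in these data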;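 note: higher means more loss of mP so more displacement of Bim peptide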
Mcl1 Noxa PPI: Mcl-1/Noxa interaction inhibition; Q07820; TR-FRET Mcl-1/Noxa peptide binding, 2 h; inhibition, % at 21.7 µM; 1.5% of 220,000 active; AID 1022;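 active = compounds that cut the protein-peptide binding signal by more than 50% relative to plate controls in a single-dose test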;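 note: His-tagged Mcl-1 with rhodamine Noxa BH3 peptide and terbium anti-His antibody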
Mcl1-Bid inh: disrupts binding of human Mcl-1 to Bid peptide; Q07820; TR-FRET Mcl-1/Bid-Dy647 peptide binding, 1536-well; inhibition, % at 21.7 µM; 0.97% of 220,000 active;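 active = compounds that cut the binding signal by more than half at the single screening dose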;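 note: His-tagged Mcl-1 with europium anti-His antibody binding Bid BH3 peptide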
GLD-1 TGE cf: GLD-1 TGE RNA interaction inhibition, confirmation. 10% of 550 active. inhibition, % at 5.96 µM. GLD-1/FL-TGE RNA fluorescence polarization, biochemical. shares compounds with GLD-1 RNA inh;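 active = average inhibition across triplicates above the hit cutoff set in the primary screen, cut at about 32% in these data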
Each line names hits and unclear results; the compound was inactive in the other large screens (follow-up assays come after a bar, where shown). In the library only some 2.3% were active in any assay of this set; here they are far more common.

Cc1cc2ccccc2n1CCNC(=O)c1cccs1	GLD-1 RNA inh 49, BCLXL inh 42 | GLD-1 TGE cf inactive
Nc1c(C(=O)OCC(=O)Nc2ccccc2Br)[nH]c(=O)[nH]c1=O	GLD-1 RNA inh 39 (no result: Mcl-1 Bim block, BCLXL inh, MCL1 BIM primary, Mcl1 Noxa PPI, Mcl1-Bid inh) | GLD-1 TGE cf inactive
O=C1COc2ccc(C(=O)COC(=O)CCSc3ccccc3)cc2N1	GLD-1 RNA inh 59 (no result: Mcl-1 Bim block) | GLD-1 TGE cf inactive
CCOC(=O)C1CCCN(S(=O)(=O)c2ccc(S(=O)(=O)N3CCCC3)cc2)C1 (centres undefined)	GLD-1 RNA inh 38 (no result: Mcl-1 Bim block, Mcl1 Noxa PPI, Mcl1-Bid inh) | GLD-1 TGE cf inactive
COc1ccccc1C(=O)Nc1ccc(-c2nnn(CC(=O)N3CCN(C(=O)c4ccco4)CC3)n2)cc1	GLD-1 RNA inh 51 | GLD-1 TGE cf inactive
CN(C)C(=O)CSc1nnc([C@H](Cc2ccccc2)NC(=O)OC(C)(C)C)o1	none (no result: Mcl-1 Bim block)
CCn1c(COc2ccccc2)nnc1SCC(=O)CC(=O)Nc1ccccc1OC	GLD-1 RNA inh 35 | GLD-1 TGE cf inactive
Cc1c(Cl)cnc(NC(=O)COC(=O)CCS(=O)(=O)c2ccccc2)c1Cl	none
COc1cc(CNc2nnnn2C)cc(OC)c1OC	none (no result: Mcl-1 Bim block, Mcl1 Noxa PPI, Mcl1-Bid inh)
CSc1cccc(NC(=O)c2ccccc2N(C)S(C)(=O)=O)c1	none
Cc1ccc(S(=O)(=O)/N=C(/Nc2cccc(O)c2)c2ccccc2)cc1	none (no result: Mcl-1 Bim block, Mcl1 Noxa PPI, Mcl1-Bid inh)
CC1CCc2c(sc3ncn(CCO)c(=O)c23)C1 (centres undefined)	none
CC(=O)Oc1ccc(C(=O)[C@H]2[C@H]3C(=O)N(c4ccccc4)C(=O)[C@H]3[C@@H]3C=CC=NN32)cc1	GLD-1 RNA inh 31 | GLD-1 TGE cf inactive
COc1ccc(Cl)c(OC)c1C(=O)NC(=O)Nc1c(F)cc(F)cc1F	none (no result: Mcl-1 Bim block)
Cc1ccc(OCC(=O)c2ccc(Cl)s2)c([N+](=O)[O-])n1	GLD-1 RNA inh 31 | GLD-1 TGE cf inactive
CCOC(=O)C1CC(=O)c2cc(OC)c(OC)cc2C1 (centres undefined)	GLD-1 RNA inh 60 (no result: Mcl-1 Bim block) | GLD-1 TGE cf inactive
Cc1ccccc1-n1c(C)cc(/C=N/Nc2ccc([N+](=O)[O-])cn2)c1C	none
Cn1cnnc1SCC(=O)NC1CCCC1	none (no result: Mcl-1 Bim block, Mcl1 Noxa PPI, Mcl1-Bid inh)
c1ccc(-c2cn3nc(-c4ccccc4)cnc3n2)cc1	none
CCOC(=O)c1ccc2ncc(C(=O)OCC)c(NCc3ccco3)c2c1	GLD-1 RNA inh 39, BCLXL inh 33 | GLD-1 TGE cf inactive
CC(=O)c1cc2c(cc1NC(=O)Cc1c(C)noc1C)OCO2	none (no result: Mcl-1 Bim block, BCLXL inh, MCL1 BIM primary, Mcl1 Noxa PPI, Mcl1-Bid inh)
CCOC(=O)CC(=O)CSc1nc2ccc(OC)cc2cc1C	GLD-1 RNA inh 34, BCLXL inh 36, MCL1 BIM primary 47 | GLD-1 TGE cf inactive
CCC12OC(=N)C(C#N)(C1C)C(C#N)(C#N)C(c1ccccc1)O2 (centres undefined)	GLD-1 RNA inh 33 | GLD-1 TGE cf inactive
O=C(/C=C/c1ccc(Cl)cc1)NCc1cccs1	GLD-1 RNA inh 65 | GLD-1 TGE cf inactive
O=C1c2ccccc2C(=O)c2c(O)c(O)cc(O)c21	GLD-1 RNA inh 70 (no result: Mcl-1 Bim block, BCLXL inh, MCL1 BIM primary, Mcl1 Noxa PPI, Mcl1-Bid inh) | GLD-1 TGE cf 43
Cc1ccc(S(=O)(=O)N[C@H](C(=O)Oc2ccc3c(C(F)(F)F)cc(=O)oc3c2)c2ccccc2)cc1	GLD-1 RNA inh 50, BCLXL inh 45, MCL1 BIM primary 45 | GLD-1 TGE cf 44
CCc1n[nH]c(=S)n1/N=C/c1cc(Br)c(O)c(OC)c1	GLD-1 RNA inh 56 (no result: Mcl-1 Bim block) | GLD-1 TGE cf inactive
OCC[C@@H]1C[C@@H](O)[C@H](O)[C@@]2(Cc3ccccc3CCO2)O1	none (no result: Mcl-1 Bim block, Mcl1 Noxa PPI, Mcl1-Bid inh)
Cc1ccnc(NC(=O)Cn2c(=O)oc3ccccc32)c1	none (no result: Mcl-1 Bim block, Mcl1 Noxa PPI, Mcl1-Bid inh)
Cc1cc(-c2nnc(SCC(=O)Nc3ccc(F)c(F)c3)n2N)n[nH]1	none (no result: Mcl-1 Bim block, Mcl1 Noxa PPI, Mcl1-Bid inh)
CC(C(=O)c1c[nH]c(C(=O)N=CN(C)C)c1)c1ncc(C(F)(F)F)cc1Cl (centres undefined)	none
Cc1cccc(NC(=O)CNC(=O)c2cccs2)n1	none (no result: Mcl-1 Bim block, Mcl1 Noxa PPI, Mcl1-Bid inh)
CN(C)c1ccc(/C=N/NC(=O)COc2ccccc2)cc1	none
Cc1cc2ccccc2n1CCNC(=O)C1CC1	GLD-1 RNA inh 35 (no result: Mcl-1 Bim block, Mcl1 Noxa PPI, Mcl1-Bid inh) | GLD-1 TGE cf inactive
CO/N=C\Cc1oc(=O)c(NC(=O)c2ccccc2)cc1C(=O)OC	GLD-1 RNA inh 37, BCLXL inh 36 | GLD-1 TGE cf inactive
COc1ccc(C)cc1-n1nnnc1SC/C(O)=C(\C#N)c1nc2ccccc2[nH]1	none
CS(=O)(=O)N(CCC(=O)O)Cc1ccccc1	GLD-1 RNA inh 37 | GLD-1 TGE cf inactive
CC(=O)Nc1c2c3c(cccc3n(C)c1=O)C(=O)c1ccccc1-2	GLD-1 RNA inh 32, BCLXL inh 47, MCL1 BIM primary 50 | GLD-1 TGE cf inactive
O=C(NC1CCN(S(=O)(=O)c2cccc(Cl)c2)CC1)C1CCCCC1	none (no result: Mcl-1 Bim block, Mcl1 Noxa PPI, Mcl1-Bid inh)
O=C(Cn1c(=O)n(Cc2ccco2)c(=O)c2c3c(sc21)CCCCC3)Nc1ccccc1	none
c1coc(C2=Nc3cccc4cccc(c34)N2)c1	none
C=CCn1ccc(O)c(Cc2ccc(Cl)cc2)c1=O	none (no result: Mcl-1 Bim block, Mcl1 Noxa PPI, Mcl1-Bid inh)
Cn1cc(/C=N\O)nc2c(=O)n(-c3ccccc3)c(=O)nc1-2	GLD-1 RNA inh 35, BCLXL inh 36 | GLD-1 TGE cf inactive

Screening data (PubChem)
